Results taken from PubChem BioAssay (EPA / NIEHS).
Activity calls are given as the source filed them. The calls were made as follows: active = hit-call score of the fitted dose curve at least 0.9, where 1 is the maximum; inactive = score below 0.9.

Assays:
[1] = ATG_AP_2_CIS: Attagene CIS-FACTORIAL HepG2 Assay for human Activator Protein 2 (AP-2) (AID 2282932); details: HepG2 AP-2 cis-reporter, Attagene transcription factor profiling; actives raise or lower the signal
How it was run: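 HepG2 cells were transiently transfected with multiple cis-promoter reporter transcription units and dosed for 24 h. Reporter mRNA was measured by RT-PCR with capillary electrophoresis fluorescence; bidirectional fits relative to DMSO baseline.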

[2] = ATG_BRE_CIS: Attagene CIS-FACTORIAL HepG2 Assay for human Bone Morphogenetic Protein (BMP) Response Element (BRE) (AID 2282933); details: HepG2 BMP response element reporter, Attagene transcription factor profiling; actives raise or lower the signal
How it was run: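 Endogenous transcription factor activity read in transiently transfected HepG2 cells after 24 h chemical exposure. Bidirectional curve fitting against DMSO; readout is reporter transcript level by RT-PCR with capillary electrophoresis of labelled products.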

[3] = target: Retinoic acid receptor alpha (Homo sapiens) (UniProt P10276); assay: ATG_DR5_RAR_CIS: Attagene CIS-FACTORIAL HepG2 Assay for human Retinoic Acid Receptor Alpha (RARE), DR5 submotif (AID 2282934); details: HepG2 Attagene cis-factorial RARE DR5 reporter, mRNA; actives raise or lower the signal;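 as to AC50: reporter responds to endogenous RAR alpha beta and gamma in HepG2 not RARA alone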
Retinoic acid receptor alpha (Homo sapiens), sequence (P10276 whole entry, looked up): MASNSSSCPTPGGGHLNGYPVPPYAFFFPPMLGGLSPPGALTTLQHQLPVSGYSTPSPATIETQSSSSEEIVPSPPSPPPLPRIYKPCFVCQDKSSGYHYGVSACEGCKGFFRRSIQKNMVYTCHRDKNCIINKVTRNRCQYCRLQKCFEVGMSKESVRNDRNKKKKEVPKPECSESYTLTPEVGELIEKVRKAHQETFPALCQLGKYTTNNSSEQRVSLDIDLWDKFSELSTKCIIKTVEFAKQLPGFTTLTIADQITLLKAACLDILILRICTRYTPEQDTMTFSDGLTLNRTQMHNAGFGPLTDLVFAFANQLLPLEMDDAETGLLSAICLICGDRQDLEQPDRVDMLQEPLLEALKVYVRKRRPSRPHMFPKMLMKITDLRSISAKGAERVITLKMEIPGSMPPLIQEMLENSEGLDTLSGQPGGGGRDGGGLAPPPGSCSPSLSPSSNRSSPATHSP
How it was run: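 HepG2 cells transiently transfected with multiplexed reporter units under cis (DR5 RARE) promoters, so endogenous transcription factor activity is measured. After 24 h compound exposure, reporter mRNA is quantified by RT-PCR with fluorescent labelling and capillary electrophoresis; bidirectional fitting versus DMSO.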

[4] = target: Transcription factor E2F1 (Homo sapiens) (UniProt Q01094); assay: ATG_E2F_CIS: Attagene CIS-FACTORIAL HepG2 Assay for human E2F Transcription Factor 1 (AID 2282935); details: HepG2 Attagene cis-reporter, E2F reporter RNA transcripts; actives raise or lower the signal
Transcription factor E2F1 (Homo sapiens), sequence (Q01094 whole entry, looked up): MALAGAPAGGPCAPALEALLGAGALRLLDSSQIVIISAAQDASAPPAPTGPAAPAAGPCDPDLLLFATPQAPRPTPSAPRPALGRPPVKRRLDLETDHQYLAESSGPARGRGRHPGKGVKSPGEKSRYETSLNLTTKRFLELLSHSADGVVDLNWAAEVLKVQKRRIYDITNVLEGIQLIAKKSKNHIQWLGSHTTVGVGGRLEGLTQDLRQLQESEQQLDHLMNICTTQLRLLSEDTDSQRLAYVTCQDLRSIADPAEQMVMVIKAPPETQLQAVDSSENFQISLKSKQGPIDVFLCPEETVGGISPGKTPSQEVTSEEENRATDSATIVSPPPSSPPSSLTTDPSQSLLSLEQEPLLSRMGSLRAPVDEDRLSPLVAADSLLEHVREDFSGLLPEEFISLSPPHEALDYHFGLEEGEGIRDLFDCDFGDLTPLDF
How it was run: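 HepG2 cells transiently transfected with multiplexed cis-element reporter units, dosed for 24 h. Reporter mRNA measured by RT-PCR, 6-FAM primer-extension labeling, HpaI digestion and capillary electrophoresis; bidirectional fit versus DMSO baseline.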

[5] = ATG_E_Box_CIS: Attagene CIS-FACTORIAL HepG2 Assay for human Enhancer Box (E-box) (AID 2282936); details: HepG2 E-box cis-reporter transcription, actives raise or lower the signal
How it was run: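 HepG2 cells transiently transfected with multiplexed cis-element reporter units sensing endogenous transcription factor activity; 24 h compound exposure. Reporter mRNA measured by RT-PCR, 6-FAM primer extension, HpaI digestion and capillary electrophoresis; bidirectional fit versus DMSO.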

[6] = ATG_M_61_CIS: Attagene CIS-FACTORIAL HepG2 Assay for M61 Transcription Factor (Internal Marker) (AID 2282937); details: HepG2 Attagene CIS-FACTORIAL M61 internal marker reporter; actives raise or lower the signal
How it was run: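 Cells were transfected with reporter units under cis-regulatory promoters, treated with chemicals for 24 h, then lysed for RNA. Reporter transcripts were quantified by RT-PCR and capillary electrophoresis, and activity was fitted bidirectionally against DMSO.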

[7] = ATG_EGR_CIS: Attagene CIS-FACTORIAL HepG2 Assay for human Early Growth Response 1 (EGR1) (AID 2282938); details: HepG2 Attagene CIS-FACTORIAL EGR reporter mRNA; actives raise or lower the signal
How it was run: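 Endogenous TF activity in HepG2 liver cells was gauged through cis-promoter reporter constructs transiently transfected. After 24 h dosing, reporter mRNA was quantified by RT-PCR and capillary electrophoresis, and curves fitted in both directions versus DMSO.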

[8] = ATG_M_19_CIS: Attagene CIS-FACTORIAL HepG2 Assay for M19 Transcription Factor (Internal Marker) (AID 2282939); details: HepG2 Attagene CIS-FACTORIAL M19 internal marker reporter; actives raise or lower the signal
How it was run: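 Internal marker readout, fitted in both directions against DMSO, from HepG2 cells carrying transfected cis-element reporter constructs; RT-PCR and capillary electrophoresis of reporter mRNA after 24 h exposure.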

[9] = ATG_ERE_CIS: Attagene CIS-FACTORIAL HepG2 Assay for Estrogen Response Element (ERE) (AID 2282940); details: HepG2 ERE cis-reporter, Attagene RNA transcript; actives raise or lower the signal
How it was run: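 After 24 h compound treatment, RNA from transfected HepG2 cells was reverse-transcribed, reporter cDNA PCR-amplified, FAM-labelled, HpaI-cut and resolved by capillary electrophoresis. ERE-driven cis reporter transcripts reflect endogenous factors; gain or loss scored against DMSO.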

[10] = ATG_Ets_CIS: Attagene CIS-FACTORIAL HepG2 Assay for human Erythroblast Transformation Specific (ETS) (AID 2282941); details: HepG2 ETS cis-reporter transcription, actives raise or lower the signal
How it was run: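 Steps: transfect HepG2 with multiple reporter units; treat compound 24 h; isolate RNA, DNase-treat, reverse-transcribe; PCR-amplify, label with 6-FAM, digest with HpaI; separate by capillary electrophoresis. Activity fitted both directions versus DMSO.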

[11] = target: Hepatocyte nuclear factor 3-beta (Homo sapiens) (UniProt Q9Y261); assay: ATG_FoxA2_CIS: Attagene CIS-FACTORIAL HepG2 Assay for human Forkhead box A2 (FOXA2) (AID 2282942); details: HepG2 cis-reporter transcription factor activity, 24 h; actives raise or lower the signal
Hepatocyte nuclear factor 3-beta (Homo sapiens), sequence (Q9Y261 whole entry, looked up): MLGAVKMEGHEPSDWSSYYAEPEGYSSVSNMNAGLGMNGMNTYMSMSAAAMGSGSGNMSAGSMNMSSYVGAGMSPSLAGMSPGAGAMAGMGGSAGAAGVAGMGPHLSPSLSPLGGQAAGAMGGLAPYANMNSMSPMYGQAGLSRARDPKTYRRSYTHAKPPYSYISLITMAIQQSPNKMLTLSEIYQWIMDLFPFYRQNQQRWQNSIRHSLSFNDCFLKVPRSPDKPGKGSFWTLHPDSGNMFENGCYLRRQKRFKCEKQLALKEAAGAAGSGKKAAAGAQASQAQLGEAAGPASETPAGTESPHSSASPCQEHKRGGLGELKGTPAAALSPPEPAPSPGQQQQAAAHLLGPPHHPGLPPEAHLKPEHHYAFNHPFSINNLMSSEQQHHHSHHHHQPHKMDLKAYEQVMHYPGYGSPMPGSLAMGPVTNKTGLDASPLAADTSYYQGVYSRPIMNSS
How it was run: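 Endogenous transcription factor activity was read in HepG2 cells carrying transiently transfected cis-promoter reporter units. After 24 h dosing, reporter mRNA was quantified by RT-PCR and capillary electrophoresis, and values fitted bidirectionally versus DMSO.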

[12] = ATG_FoxO_CIS: Attagene CIS-FACTORIAL HepG2 Assay for human Forkhead box O (FoxO) (AID 2282943); details: HepG2 Attagene cis-reporter, FoxO element, mRNA; actives raise or lower the signal
How it was run: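 HepG2 cells transiently transfected with cis-promoter-driven multiple reporter transcription units; 24 h after chemical dosing, reporter mRNA quantified by RT-PCR, fluorescent primer extension, HpaI digestion and capillary electrophoresis. Bidirectional fitting versus DMSO baseline.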

[13] = ATG_GATA_CIS: Attagene CIS-FACTORIAL HepG2 Assay for human GATA Binding Protein (AID 2282944); details: HepG2 GATA cis-element reporter, Attagene multiplex mRNA; actives raise or lower the signal
How it was run: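 Reporter transcripts from a GATA cis-regulated unit, among multiplexed reporters in transfected HepG2 cells, were measured by RT-PCR with capillary electrophoresis after 24 h dosing. Induction or loss scored relative to DMSO.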

[14] = ATG_GLI_CIS: Attagene CIS-FACTORIAL HepG2 Assay for human Zinc Finger Protein GLI1 (AID 2282945); details: HepG2, Attagene cis-factorial reporter mRNA, GLI element; actives raise or lower the signal
How it was run: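 HepG2 cells transiently transfected with cis-promoter multiplexed reporter units report endogenous transcription factor activity. After 24 h chemical exposure, reporter mRNA was quantified by RT-PCR, 6-FAM labelling, HpaI digestion and capillary electrophoresis, with bidirectional fitting against DMSO.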

[15] = target: Bile acid receptor (Homo sapiens) (UniProt Q96RI1); assay: ATG_IR1_CIS: Attagene CIS-FACTORIAL HepG2 Assay for human Nuclear Receptor Subfamily 1 Group H Member 4 (NR1H4), IR1 submotif (AID 2282946); details: IR1 reporter transcription, actives raise or lower the signal
Bile acid receptor (Homo sapiens), sequence (Q96RI1 whole entry, looked up): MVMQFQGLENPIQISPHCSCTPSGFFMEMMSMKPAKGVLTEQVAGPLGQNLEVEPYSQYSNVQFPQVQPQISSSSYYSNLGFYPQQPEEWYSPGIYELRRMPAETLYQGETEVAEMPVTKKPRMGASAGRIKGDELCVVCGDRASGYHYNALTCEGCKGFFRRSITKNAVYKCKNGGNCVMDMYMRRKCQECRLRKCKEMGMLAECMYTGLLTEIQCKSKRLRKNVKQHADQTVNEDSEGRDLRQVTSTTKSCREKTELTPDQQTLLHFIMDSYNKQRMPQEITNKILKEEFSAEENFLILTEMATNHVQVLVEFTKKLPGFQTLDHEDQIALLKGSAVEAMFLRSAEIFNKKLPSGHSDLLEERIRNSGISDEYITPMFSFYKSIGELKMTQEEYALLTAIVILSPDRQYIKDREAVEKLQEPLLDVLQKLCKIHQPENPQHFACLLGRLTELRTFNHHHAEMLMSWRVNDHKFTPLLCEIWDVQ
How it was run: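 Transient MRTU transfection, HepG2; 24 h dosing; RNA → RT-PCR → 6-FAM primer extension → HpaI digest → capillary electrophoresis fluorescence. Gain/loss of signal fitted relative to DMSO.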

[16] = ATG_GRE_CIS: Attagene CIS-FACTORIAL HepG2 Assay for human Glucocorticoid Response Elements (GRE) (AID 2282947); details: HepG2 GRE cis-reporter, Attagene multiplex mRNA; actives raise or lower the signal
How it was run: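 HepG2 cells transiently transfected with multiple cis-promoter reporter units measure endogenous TF activity; 24 h compound exposure. Reporter mRNA quantified by RT-PCR, FAM labelling, HpaI digestion and capillary electrophoresis; bidirectional fit vs DMSO baseline.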

[17] = ATG_ISRE_CIS: Attagene CIS-FACTORIAL HepG2 Assay for human Interferon Regulatory Factor 1 (IRF1) binding to an Interferon-Stimulated Response Element (ISRE) (AID 2282948); details: HepG2 ISRE cis-reporter (Attagene), mRNA transcription readout; actives raise or lower the signal
How it was run: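 Transfected HepG2 (multiple reporter transcription units, cis elements) dosed 24 h. RNA → oligo(dT) RT → PCR → 6-FAM primer extension → HpaI → CE. DMSO = negative control/baseline.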

[18] = ATG_M_32_CIS: Attagene CIS-FACTORIAL HepG2 Assay for M32 Transcription Factor (Internal Marker) (AID 2282949); details: HepG2 Attagene cis-factorial M32 reporter, mRNA; actives raise or lower the signal;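 also: background control marker of the multiplexed CIS panel rather than a real target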
How it was run: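 Internal background marker read-out: RT-PCR/capillary electrophoresis fluorescence of reporter transcripts from transiently transfected HepG2 cells after 24 h chemical exposure. Activity fitted bidirectionally relative to DMSO negative control.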

[19] = ATG_M_06_CIS: Attagene CIS-FACTORIAL HepG2 Assay for M06 Transcription Factor (Internal Marker) (AID 2282950); details: HepG2 Attagene CIS-FACTORIAL M06 internal marker reporter; actives raise or lower the signal
How it was run: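 Serves as a background control readout. Transfected HepG2 exposed to compounds for 24 h, then reporter transcripts quantified by fluorescent RT-PCR and capillary electrophoresis. Both directions fitted against DMSO baseline.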

## CCC(C)(C)c1ccc(O)c(C(C)(C)CC)c1
[1]
  outcome: inactive
[2]
  outcome: inactive
[3]
  AC50: 5.73 µM (active)
[4]
  outcome: inactive
[5]
  outcome: inactive
[6]
  outcome: inactive
[7]
  outcome: inactive
[8]
  outcome: inactive
[9]
  outcome: inactive
[10]
  outcome: inactive
[11]
  outcome: inactive
[12]
  outcome: inactive
[13]
  outcome: inactive
[14]
  outcome: inactive
[15]
  AC50: 5.81 µM (active)
[16]
  outcome: inactive
[17]
  outcome: inactive
[18]
  outcome: inactive
[19]
  outcome: inactive

## C=CC(=O)N(C)C
[1]
  outcome: inactive
[2]
  outcome: inactive
[4]
  outcome: inactive
[5]
  outcome: inactive
[6]
  outcome: inactive
[7]
  outcome: inactive
[8]
  outcome: inactive
[9]
  outcome: inactive
[10]
  outcome: inactive
[11]
  outcome: inactive
[12]
  outcome: inactive
[13]
  outcome: inactive
[14]
  outcome: inactive
[15]
  outcome: inactive
[16]
  outcome: inactive
[17]
  outcome: inactive
[18]
  outcome: inactive
[19]
  outcome: inactive

## Oc1c(I)cc(I)cc1I
[1]
  AC50: 63.7 µM (active)
[2]
  AC50: 43.2 µM (active)
[3]
  outcome: inactive
[4]
  outcome: inactive
[5]
  AC50: 4.99 µM (active)
[6]
  outcome: inactive
[7]
  AC50: 71.1 µM (active)
[9]
  outcome: inactive
[10]
  outcome: inactive
[11]
  outcome: inactive
[12]
  AC50: 100 µM (active)
[13]
  outcome: inactive
[14]
  AC50: 149 µM (active)
[15]
  outcome: inactive
[16]
  outcome: inactive
[17]
  AC50: 100 µM (active)
[18]
  outcome: inactive
[19]
  outcome: inactive

## N#Cc1ccccn1
[2]
  outcome: inactive
[3]
  outcome: inactive
[4]
  outcome: inactive
[5]
  outcome: inactive
[6]
  outcome: inactive
[7]
  outcome: inactive
[8]
  outcome: inactive
[9]
  outcome: inactive
[10]
  outcome: inactive
[11]
  outcome: inactive
[12]
  outcome: inactive
[13]
  outcome: inactive
[14]
  outcome: inactive
[17]
  outcome: inactive
[18]
  outcome: inactive
[19]
  outcome: inactive

## O=C1C(Cl)=C(Cl)C(=O)c2ccccc21
[1]
  outcome: inactive
[2]
  outcome: inactive
[3]
  outcome: inactive
[4]
  outcome: inactive
[5]
  outcome: inactive
[6]
  outcome: inactive
[7]
  outcome: inactive
[8]
  outcome: inactive
[9]
  AC50: 5.75 µM (active)
[10]
  outcome: inactive
[11]
  outcome: inactive
[12]
  outcome: inactive
[13]
  outcome: inactive
[14]
  outcome: inactive
[16]
  outcome: inactive
[17]
  outcome: inactive
[18]
  outcome: inactive
[19]
  outcome: inactive

## Nc1ccc(-c2ccc(N)c(Cl)c2)cc1Cl
[2]
  outcome: inactive
[4]
  outcome: inactive
[5]
  outcome: inactive
[6]
  outcome: inactive
[7]
  outcome: inactive
[8]
  outcome: inactive
[9]
  AC50: 3.86 µM (active)
[10]
  outcome: inactive
[11]
  outcome: inactive
[12]
  outcome: inactive
[13]
  outcome: inactive
[14]
  outcome: inactive
[16]
  outcome: inactive
[17]
  outcome: inactive
[18]
  outcome: inactive
[19]
  outcome: inactive

## C[C@]12CC[C@H](O)CC1=CC[C@@H]1[C@@H]2CC[C@]2(C)C(=O)CC[C@@H]12
[1]
  outcome: inactive
[2]
  outcome: inactive
[3]
  outcome: inactive
[4]
  outcome: inactive
[5]
  outcome: inactive
[6]
  outcome: inactive
[7]
  outcome: inactive
[9]
  AC50: 0.987 µM (active)
[10]
  outcome: inactive
[11]
  outcome: inactive
[12]
  outcome: inactive
[13]
  outcome: inactive
[14]
  outcome: inactive
[16]
  outcome: inactive
[17]
  outcome: inactive
[18]
  outcome: inactive
[19]
  outcome: inactive

## O=C(NCO)NCO
[1]
  outcome: inactive
[2]
  outcome: inactive
[4]
  outcome: inactive
[5]
  outcome: inactive
[6]
  outcome: inactive
[7]
  outcome: inactive
[9]
  AC50: 54.5 µM (active)
[10]
  outcome: inactive
[11]
  outcome: inactive
[12]
  outcome: inactive
[13]
  outcome: inactive
[14]
  outcome: inactive
[16]
  outcome: inactive
[17]
  outcome: inactive
[18]
  outcome: inactive
[19]
  outcome: inactive

## Cc1ccc2ccccc2c1C
[1]
  outcome: inactive
[2]
  outcome: inactive
[3]
  outcome: inactive
[4]
  outcome: inactive
[5]
  outcome: inactive
[6]
  outcome: inactive
[7]
  outcome: inactive
[8]
  outcome: inactive
[9]
  outcome: inactive
[10]
  outcome: inactive
[11]
  outcome: inactive
[12]
  outcome: inactive
[13]
  outcome: inactive
[14]
  outcome: inactive
[16]
  outcome: inactive
[17]
  outcome: inactive
[18]
  outcome: inactive
[19]
  outcome: inactive
